# Measured values published in PMC7862700, “An all-to-all approach to the identification of sequence-specific readers for epigenetic DNA modifications on cytosine”.
# Columns and labels:
# Assay in all cases: DAPPL (digital affinity profiling via proximity ligation, sequencing); 10 mM Tris-HCl pH 7.5, 50 mM NaCl, 1 mM DTT, 4% glycerol, room temperature, 30 min; GST-TFs on glutathione beads, 16-mer random dsDNA library, 0.1% formaldehyde crosslink after washing; high values mean tight binding
# FEV = target: T1, FEV (Homo sapiens, UniProt Q99581 1-238); details: protein: recombinant; tags: N-terminal GST; dsDNA, one strand shown
# T1 sequence: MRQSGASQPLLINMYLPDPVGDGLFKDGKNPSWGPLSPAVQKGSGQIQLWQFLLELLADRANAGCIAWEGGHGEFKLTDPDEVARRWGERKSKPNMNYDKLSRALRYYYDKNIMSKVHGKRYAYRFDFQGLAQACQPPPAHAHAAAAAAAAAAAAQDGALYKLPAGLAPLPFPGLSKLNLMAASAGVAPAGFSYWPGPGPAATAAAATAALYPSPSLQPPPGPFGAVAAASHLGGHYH
# Procedure, shortened: (§1)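 Binding signal is given per hexamer as its read frequency for a factor divided by its frequency in the tag-only sample. GST-fused human transcription factors were expressed in yeast, captured on glutathione beads, barcoded with DNA and pooled with that sample, then incubated with 200 nmole of a 16-mer random double-stranded DNA library in Tris/NaCl/DTT/glycerol buffer for 30 min at room temperature. The pools were then washed, crosslinked, proximity-ligated, amplified by PCR and sequenced on an Illumina NextSeq500.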
# ETV5 = ETV5 (Homo sapiens, UniProt P41161 1-510); details: protein: recombinant; tags: N-terminal GST; dsDNA, one strand shown
# ETV5, sequence (P41161 whole entry): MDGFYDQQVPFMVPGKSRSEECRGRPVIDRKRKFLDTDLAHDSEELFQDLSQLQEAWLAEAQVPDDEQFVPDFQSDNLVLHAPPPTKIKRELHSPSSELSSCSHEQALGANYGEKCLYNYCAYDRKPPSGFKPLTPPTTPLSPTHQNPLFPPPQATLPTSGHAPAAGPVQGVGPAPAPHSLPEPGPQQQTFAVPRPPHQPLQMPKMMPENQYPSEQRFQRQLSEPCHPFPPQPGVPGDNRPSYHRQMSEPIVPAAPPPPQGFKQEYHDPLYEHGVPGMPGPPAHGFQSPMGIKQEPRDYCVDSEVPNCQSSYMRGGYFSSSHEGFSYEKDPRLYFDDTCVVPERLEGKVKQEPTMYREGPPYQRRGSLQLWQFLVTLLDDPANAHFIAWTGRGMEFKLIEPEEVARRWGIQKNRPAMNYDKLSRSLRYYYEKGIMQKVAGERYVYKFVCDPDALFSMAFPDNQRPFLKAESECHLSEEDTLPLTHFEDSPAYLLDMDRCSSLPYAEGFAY
# Procedure, shortened: as §1
# HSF1 = HSF1 (Homo sapiens, UniProt Q00613 1-529); details: protein: recombinant; tags: N-terminal GST; chain copies: 3; dsDNA, one strand shown
# HSF1, sequence (Q00613 whole entry): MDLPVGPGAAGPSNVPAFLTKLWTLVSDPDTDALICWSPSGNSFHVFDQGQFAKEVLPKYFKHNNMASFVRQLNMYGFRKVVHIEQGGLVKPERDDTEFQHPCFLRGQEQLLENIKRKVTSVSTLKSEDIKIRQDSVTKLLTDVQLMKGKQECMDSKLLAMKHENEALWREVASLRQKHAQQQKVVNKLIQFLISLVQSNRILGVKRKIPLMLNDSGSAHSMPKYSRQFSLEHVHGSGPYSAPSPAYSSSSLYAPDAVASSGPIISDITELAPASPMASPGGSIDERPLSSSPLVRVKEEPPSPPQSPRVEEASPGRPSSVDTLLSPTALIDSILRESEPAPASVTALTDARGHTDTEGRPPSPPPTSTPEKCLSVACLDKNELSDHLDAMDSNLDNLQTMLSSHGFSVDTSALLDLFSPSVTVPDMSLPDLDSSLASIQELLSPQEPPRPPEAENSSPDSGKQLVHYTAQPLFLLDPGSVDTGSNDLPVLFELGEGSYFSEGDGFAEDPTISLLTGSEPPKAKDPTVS
# Procedure, shortened: as §1
# SPIC = target: T2, SPIC (Homo sapiens, UniProt Q8N5J4 1-248); details: protein: recombinant; tags: N-terminal GST; dsDNA, one strand shown
# T2 sequence: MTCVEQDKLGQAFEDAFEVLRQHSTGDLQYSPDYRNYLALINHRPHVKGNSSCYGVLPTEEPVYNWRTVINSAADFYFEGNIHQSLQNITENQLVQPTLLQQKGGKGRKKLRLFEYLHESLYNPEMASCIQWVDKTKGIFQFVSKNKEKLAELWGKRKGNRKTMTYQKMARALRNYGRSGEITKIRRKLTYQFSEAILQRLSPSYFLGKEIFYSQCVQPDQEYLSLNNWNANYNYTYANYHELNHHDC
# Procedure, shortened: as §1
# ELF4 = ELF4 (Homo sapiens, UniProt Q99607 1-663); details: protein: recombinant; tags: N-terminal GST; dsDNA, one strand shown
# ELF4, sequence (Q99607 whole entry): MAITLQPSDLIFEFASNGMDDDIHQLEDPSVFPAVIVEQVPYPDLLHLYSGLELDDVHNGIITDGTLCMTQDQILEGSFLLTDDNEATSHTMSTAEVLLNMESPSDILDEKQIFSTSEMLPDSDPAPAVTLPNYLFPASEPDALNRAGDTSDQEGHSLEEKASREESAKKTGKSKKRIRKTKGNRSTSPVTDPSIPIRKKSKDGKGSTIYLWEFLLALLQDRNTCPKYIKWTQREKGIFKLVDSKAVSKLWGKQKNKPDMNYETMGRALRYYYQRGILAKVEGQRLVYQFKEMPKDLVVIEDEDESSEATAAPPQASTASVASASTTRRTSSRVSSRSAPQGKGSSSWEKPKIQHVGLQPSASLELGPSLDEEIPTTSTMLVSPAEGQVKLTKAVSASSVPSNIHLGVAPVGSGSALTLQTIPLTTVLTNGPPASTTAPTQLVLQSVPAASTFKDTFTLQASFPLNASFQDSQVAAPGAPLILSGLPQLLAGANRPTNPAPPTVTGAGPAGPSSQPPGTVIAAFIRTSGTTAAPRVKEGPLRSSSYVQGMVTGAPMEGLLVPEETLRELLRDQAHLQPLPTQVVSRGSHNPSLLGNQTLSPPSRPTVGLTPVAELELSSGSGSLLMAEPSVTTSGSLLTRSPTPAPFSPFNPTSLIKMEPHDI
# Procedure, shortened: as §1
# ELK4 = target: T3, ELK4 (Homo sapiens, UniProt P28324-2 1-405); details: protein: recombinant; tags: N-terminal GST; dsDNA, one strand shown
# T3 sequence: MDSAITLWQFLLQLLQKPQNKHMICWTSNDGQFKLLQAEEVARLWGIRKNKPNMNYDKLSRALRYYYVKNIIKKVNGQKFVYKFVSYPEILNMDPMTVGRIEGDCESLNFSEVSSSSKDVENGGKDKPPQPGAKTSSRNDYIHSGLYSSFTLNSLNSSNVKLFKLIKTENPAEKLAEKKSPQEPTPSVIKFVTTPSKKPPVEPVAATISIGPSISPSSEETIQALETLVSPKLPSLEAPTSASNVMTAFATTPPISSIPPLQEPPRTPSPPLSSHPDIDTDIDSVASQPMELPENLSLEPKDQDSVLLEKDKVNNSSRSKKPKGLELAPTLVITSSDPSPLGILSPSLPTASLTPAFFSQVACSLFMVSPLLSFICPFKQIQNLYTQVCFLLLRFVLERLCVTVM
# Procedure, shortened: as §1
# ETV2 = target: T4, ETV2 (Homo sapiens, UniProt O00321 1-342); details: protein: recombinant; tags: N-terminal GST; dsDNA, one strand shown
# T4 sequence: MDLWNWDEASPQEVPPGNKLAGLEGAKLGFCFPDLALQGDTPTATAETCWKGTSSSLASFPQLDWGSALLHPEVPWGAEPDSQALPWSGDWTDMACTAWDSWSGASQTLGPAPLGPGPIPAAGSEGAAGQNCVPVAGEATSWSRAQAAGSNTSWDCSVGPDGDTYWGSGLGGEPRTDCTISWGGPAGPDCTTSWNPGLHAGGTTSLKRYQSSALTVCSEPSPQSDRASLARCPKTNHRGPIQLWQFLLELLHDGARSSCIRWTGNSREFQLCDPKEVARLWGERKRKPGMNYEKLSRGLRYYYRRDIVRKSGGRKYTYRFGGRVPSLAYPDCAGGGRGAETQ
# Procedure, shortened: as §1
# ELF3 = target: T5, ELF3 (Homo sapiens, UniProt P78545 1-371); details: protein: recombinant; tags: N-terminal GST; dsDNA, one strand shown
# T5 sequence: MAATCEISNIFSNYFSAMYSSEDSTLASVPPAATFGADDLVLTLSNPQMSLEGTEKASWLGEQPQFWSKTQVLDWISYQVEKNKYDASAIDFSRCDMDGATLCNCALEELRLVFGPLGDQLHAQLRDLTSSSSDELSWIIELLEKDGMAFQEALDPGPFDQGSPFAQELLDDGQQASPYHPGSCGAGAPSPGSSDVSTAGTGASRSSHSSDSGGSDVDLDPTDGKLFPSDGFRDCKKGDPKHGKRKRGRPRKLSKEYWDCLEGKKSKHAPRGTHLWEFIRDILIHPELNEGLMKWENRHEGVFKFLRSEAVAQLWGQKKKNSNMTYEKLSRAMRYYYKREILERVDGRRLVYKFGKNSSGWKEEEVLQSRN
# Procedure, shortened: as §1
# CRX = CRX (Homo sapiens, UniProt O43186 1-299); details: protein: recombinant; tags: N-terminal GST; dsDNA, one strand shown
# CRX, sequence (O43186 whole entry): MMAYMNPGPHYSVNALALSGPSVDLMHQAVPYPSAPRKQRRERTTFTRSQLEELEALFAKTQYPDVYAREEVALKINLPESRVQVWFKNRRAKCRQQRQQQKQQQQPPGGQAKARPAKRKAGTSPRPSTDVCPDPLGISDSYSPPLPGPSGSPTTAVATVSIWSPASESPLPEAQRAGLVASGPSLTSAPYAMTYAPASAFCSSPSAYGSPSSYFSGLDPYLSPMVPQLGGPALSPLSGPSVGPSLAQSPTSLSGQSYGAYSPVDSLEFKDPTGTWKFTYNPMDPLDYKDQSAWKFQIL
# Procedure, shortened: as §1
# ETV1 = ETV1 (Homo sapiens, UniProt P50549 1-477); details: protein: recombinant; tags: N-terminal GST; dsDNA, one strand shown
# ETV1, sequence (P50549 whole entry): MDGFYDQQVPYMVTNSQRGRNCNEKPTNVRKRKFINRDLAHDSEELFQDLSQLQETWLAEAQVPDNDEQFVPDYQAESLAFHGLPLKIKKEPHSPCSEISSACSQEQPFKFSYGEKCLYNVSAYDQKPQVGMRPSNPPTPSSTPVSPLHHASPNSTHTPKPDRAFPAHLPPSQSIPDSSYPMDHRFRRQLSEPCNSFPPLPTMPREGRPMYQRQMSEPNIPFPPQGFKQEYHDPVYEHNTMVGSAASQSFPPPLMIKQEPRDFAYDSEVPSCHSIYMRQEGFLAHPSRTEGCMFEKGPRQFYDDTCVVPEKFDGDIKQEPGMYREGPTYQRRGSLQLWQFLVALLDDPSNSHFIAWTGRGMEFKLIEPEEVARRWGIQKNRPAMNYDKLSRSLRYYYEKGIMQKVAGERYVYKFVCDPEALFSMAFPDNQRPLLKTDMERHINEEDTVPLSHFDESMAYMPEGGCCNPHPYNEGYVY
# Procedure, shortened: as §1
# ERF = target: T6, ERF (Homo sapiens, UniProt P50548 1-548); details: protein: recombinant; tags: N-terminal GST; dsDNA, one strand shown
# T6 sequence: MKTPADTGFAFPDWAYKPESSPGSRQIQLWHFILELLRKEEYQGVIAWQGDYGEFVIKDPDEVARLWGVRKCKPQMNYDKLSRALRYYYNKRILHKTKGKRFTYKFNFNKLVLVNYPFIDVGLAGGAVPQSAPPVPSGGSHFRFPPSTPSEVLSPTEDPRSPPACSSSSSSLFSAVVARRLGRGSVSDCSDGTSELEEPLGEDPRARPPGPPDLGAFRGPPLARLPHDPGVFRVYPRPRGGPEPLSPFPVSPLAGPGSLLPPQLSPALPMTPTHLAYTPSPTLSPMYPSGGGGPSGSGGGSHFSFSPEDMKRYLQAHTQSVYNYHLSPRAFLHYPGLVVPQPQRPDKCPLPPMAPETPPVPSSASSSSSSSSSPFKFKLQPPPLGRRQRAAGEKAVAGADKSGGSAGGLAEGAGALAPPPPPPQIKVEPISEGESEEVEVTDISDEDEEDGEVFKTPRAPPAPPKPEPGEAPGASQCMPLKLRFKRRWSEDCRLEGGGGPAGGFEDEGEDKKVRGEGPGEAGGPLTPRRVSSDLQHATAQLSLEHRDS
# Procedure, shortened: as §1
# ETV3L = target: T7, ETV3L (Homo sapiens, UniProt Q6ZN32 1-361); details: protein: recombinant; tags: N-terminal GST; dsDNA, one strand shown
# T7 sequence: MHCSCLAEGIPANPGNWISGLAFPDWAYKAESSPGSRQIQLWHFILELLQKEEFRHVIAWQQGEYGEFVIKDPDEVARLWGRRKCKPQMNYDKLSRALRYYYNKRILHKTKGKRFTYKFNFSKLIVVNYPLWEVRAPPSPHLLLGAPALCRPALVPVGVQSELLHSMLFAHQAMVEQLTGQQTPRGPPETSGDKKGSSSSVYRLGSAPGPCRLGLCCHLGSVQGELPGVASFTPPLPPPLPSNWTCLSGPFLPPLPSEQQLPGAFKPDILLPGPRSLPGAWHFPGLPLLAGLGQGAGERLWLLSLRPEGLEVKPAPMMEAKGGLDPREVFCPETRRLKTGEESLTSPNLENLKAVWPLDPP
# Procedure, shortened: as §1
# ETS2 = target: T8, ETS2 (Homo sapiens, UniProt P15036 1-469); details: protein: recombinant; tags: N-terminal GST; dsDNA, one strand shown
# T8 sequence: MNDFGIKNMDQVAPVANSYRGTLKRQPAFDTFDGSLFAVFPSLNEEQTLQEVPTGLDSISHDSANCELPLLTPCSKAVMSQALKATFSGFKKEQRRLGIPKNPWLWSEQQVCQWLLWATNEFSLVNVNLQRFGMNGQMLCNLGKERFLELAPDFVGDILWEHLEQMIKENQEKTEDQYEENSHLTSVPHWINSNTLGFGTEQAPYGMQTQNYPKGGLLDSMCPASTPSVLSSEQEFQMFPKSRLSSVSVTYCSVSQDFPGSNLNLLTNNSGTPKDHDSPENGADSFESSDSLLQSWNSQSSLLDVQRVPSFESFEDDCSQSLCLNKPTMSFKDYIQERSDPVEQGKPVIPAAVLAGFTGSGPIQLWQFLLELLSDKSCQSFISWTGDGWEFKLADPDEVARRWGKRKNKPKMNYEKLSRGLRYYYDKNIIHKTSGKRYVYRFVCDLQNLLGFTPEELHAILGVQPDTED
# Procedure, shortened: as §1
# SPDEF = target: T9, SPDEF (Homo sapiens, UniProt O95238 1-335); details: protein: recombinant; tags: N-terminal GST; dsDNA, one strand shown
# T9 sequence: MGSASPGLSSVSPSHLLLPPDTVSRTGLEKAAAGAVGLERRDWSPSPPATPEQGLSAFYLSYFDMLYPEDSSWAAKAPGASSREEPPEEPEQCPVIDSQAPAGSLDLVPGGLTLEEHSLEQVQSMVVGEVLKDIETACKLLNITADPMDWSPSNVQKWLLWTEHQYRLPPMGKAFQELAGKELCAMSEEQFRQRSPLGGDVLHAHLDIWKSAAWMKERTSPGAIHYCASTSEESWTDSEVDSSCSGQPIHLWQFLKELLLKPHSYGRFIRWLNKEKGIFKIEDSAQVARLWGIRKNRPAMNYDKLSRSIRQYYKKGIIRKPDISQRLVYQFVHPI
# Procedure, shortened: as §1
# ETV7 = target: T10, ETV7 (Homo sapiens, UniProt Q9Y603 1-341); details: protein: recombinant; tags: N-terminal GST; dsDNA, one strand shown
# T10 sequence: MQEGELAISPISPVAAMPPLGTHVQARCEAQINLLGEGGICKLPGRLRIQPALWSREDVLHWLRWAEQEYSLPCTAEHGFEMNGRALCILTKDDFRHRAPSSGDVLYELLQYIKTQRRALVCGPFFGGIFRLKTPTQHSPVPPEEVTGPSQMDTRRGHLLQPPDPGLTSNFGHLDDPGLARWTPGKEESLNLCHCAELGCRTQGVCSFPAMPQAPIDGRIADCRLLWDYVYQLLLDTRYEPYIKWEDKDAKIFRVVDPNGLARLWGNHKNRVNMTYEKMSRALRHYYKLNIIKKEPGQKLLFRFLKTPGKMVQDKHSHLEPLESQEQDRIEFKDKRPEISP
# Procedure, shortened: as §1
# ELF5 = target: T11, ELF5 (Homo sapiens, UniProt Q9UKW6-2 1-255); details: protein: recombinant; tags: N-terminal GST; dsDNA, one strand shown
# T11 sequence: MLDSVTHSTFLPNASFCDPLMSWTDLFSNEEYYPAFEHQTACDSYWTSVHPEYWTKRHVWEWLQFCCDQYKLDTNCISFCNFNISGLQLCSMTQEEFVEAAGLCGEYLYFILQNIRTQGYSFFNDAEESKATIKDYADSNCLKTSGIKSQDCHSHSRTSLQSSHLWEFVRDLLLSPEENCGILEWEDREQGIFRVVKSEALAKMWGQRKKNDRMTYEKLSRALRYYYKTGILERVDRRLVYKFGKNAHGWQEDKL
# Procedure, shortened: as §1
# ETV3 = target: T12, ETV3 (Homo sapiens, UniProt P41162-2 1-143); details: protein: recombinant; tags: N-terminal GST; dsDNA, one strand shown
# T12 sequence: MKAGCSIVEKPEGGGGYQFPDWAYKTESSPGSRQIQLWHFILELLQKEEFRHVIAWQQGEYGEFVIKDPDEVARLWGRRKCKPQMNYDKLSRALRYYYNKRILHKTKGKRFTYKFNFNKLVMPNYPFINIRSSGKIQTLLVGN
# Procedure, shortened: as §1
# ETV6 = ETV6 (Homo sapiens, UniProt P41212 1-452); details: protein: recombinant; tags: N-terminal GST; dsDNA, one strand shown
# ETV6, sequence (P41212 whole entry): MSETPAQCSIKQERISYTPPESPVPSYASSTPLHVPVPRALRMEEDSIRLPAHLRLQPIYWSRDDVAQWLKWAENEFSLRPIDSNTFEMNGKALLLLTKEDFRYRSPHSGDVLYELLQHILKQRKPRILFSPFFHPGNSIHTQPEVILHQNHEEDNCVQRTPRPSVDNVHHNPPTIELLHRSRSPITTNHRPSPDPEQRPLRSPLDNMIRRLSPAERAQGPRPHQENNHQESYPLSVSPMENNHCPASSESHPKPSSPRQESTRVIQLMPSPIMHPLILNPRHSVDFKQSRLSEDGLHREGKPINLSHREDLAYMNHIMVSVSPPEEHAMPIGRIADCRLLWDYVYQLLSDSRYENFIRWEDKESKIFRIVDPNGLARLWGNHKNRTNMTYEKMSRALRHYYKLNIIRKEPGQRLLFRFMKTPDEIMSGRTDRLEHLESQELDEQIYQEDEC
# Procedure, shortened: as §1
sequence,measurement,setting,value
AATCAG,binding signal,FEV,"1.07 fold enrichment (6-mer frequency, TF over GST control)"
same,binding signal,ETV5,"1.15 fold enrichment (6-mer frequency, TF over GST control)"
same,binding signal,HSF1,"1.19 fold enrichment (6-mer frequency, TF over GST control)"
same,binding signal,SPIC,"1.2 fold enrichment (6-mer frequency, TF over GST control)"
same,binding signal,ELF4,"1.05 fold enrichment (6-mer frequency, TF over GST control)"
same,binding signal,ELK4,"1.16 fold enrichment (6-mer frequency, TF over GST control)"
same,binding signal,ETV2,"1.01 fold enrichment (6-mer frequency, TF over GST control)"
same,binding signal,ELF3,"1.14 fold enrichment (6-mer frequency, TF over GST control)"
same,binding signal,CRX,"1.42 fold enrichment (6-mer frequency, TF over GST control)"
same,binding signal,ETV1,"1.01 fold enrichment (6-mer frequency, TF over GST control)"
same,binding signal,ERF,"1.05 fold enrichment (6-mer frequency, TF over GST control)"
same,binding signal,ETV3L,"1.15 fold enrichment (6-mer frequency, TF over GST control)"
same,binding signal,ETS2,"1.08 fold enrichment (6-mer frequency, TF over GST control)"
same,binding signal,SPDEF,"1.01 fold enrichment (6-mer frequency, TF over GST control)"
same,binding signal,ETV7,"1.12 fold enrichment (6-mer frequency, TF over GST control)"
same,binding signal,ELF5,"1.04 fold enrichment (6-mer frequency, TF over GST control)"
same,binding signal,ETV3,"1.07 fold enrichment (6-mer frequency, TF over GST control)"
same,binding signal,ETV6,"1.14 fold enrichment (6-mer frequency, TF over GST control)"
